Here are results for 16 compounds from PubChem BioAssay.

Active and inactive are the calls of the source. Cut-off read from the data, not from the text of the source, unless noted: active = nuclear beta-catenin stimulation mostly above about 4.2% (no sharp cut-off); inactive = mostly below about 10%.

Assay [1] in a line: stimulators of nuclear beta-catenin in C2C12, primary screen, imaging, WNT3A-conditioned medium, mouse C2C12, NPC library (AID 1117326). Note: reference of the scale not given here. The settings on record: stronger effect = higher value.
Assay [2] is described as follows: stimulators of insulin release from INS-1E, primary screen, cell-based, 5 mM glucose, NPC library (AID 1117329;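 active = compound raises insulin release from rat beta cells at 5 mM glucose, no numeric limit stated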; note: reference of the scale not given here). The settings on record: rat INS-1E insulin secretion, at 10 µM, stronger effect = higher value.
The nature of assay [3]: growth inhibition of GSK3B-pretreated HCT116 cells – cell-based, CellTiter-Glo, 0.2 to 20 µM (AID 1117336;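 active = compounds lowering colon cancer cell viability after pretreatment blocking the GSK3B kinase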). The settings on record: HCT116 viability after GSK3B inhibitor, at 20 µM, stronger effect = higher value. For orientation: ATP-based viability assays read luminescence as a measure of living cells.
Assay [4] can be described thus: inhibition of endothelial tube formation, primary screen, imaging, VEGF stimulated, CD31 staining, tube area, NPC library (AID 1117340;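 active = compound that reduces growth-factor-driven endothelial tube area in a mixed cell culture, no cutoff stated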). The settings on record: VEGF-stimulated ADSC/ECFC co-culture, at 10 µM, stronger effect = higher value.
Assay [5] is described as follows: glucagon-like peptide 1 release enhancers, primary assay, NCI-H716 cell line, NPC library (AID 1117341;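 active = compound raises GLP1 secretion from the human gut endocrine cells, with no numeric limit stated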; note: reference of the scale not given here). The settings on record: NCI-H716 cells, at 10 µM, stronger effect = higher value.
Assay [6] can be described thus: HCT116 colon cancer cell growth inhibition, primary screen, CellTiter-Glo luminescence, NPC library (AID 1117342;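 active = compounds that lower survival of HCT116 colon cancer cells in the luminescence readout, no numeric limit stated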). The settings on record: at 20 µM (top of the series).
A short description of assay [7]: CellTiter-Glo luminescent readout of SW480 viability loss, NPC library primary (AID 1117343;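 active = compounds that lower viability of the colon cancer cells in the luminescence readout, with no numeric limit stated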). The settings on record: CellTiter-Glo luminescence; at 20 µM (top of the series).
A short description of assay [8]: decreased DLD-1 cellular survival, CellTiter-Glo luminescent readout, NPC compound collection, primary HTS (AID 1117346;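 active = compounds that lower survival of DLD-1 colon cancer cells in the luminescence readout, no cutoff given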). The settings on record: DLD-1 viability, CellTiter-Glo luminescence; at 20 µM (top of the series).

Consider `COc1ccc2cc(C=O)ccc2c1`, for which the nuclear beta-catenin stimulation in assay [1] (at 10 µM) is 0.1% (inactive); in assay [1] (stimulation, at 2 µM), 0.2%. Further, the insulin secretion stimulation in assay [2] is 0.95% (inactive). Besides, in assay [3], the viability decrease was 17.4% (inactive). Further, the tube area decrease in assay [4] was -8.2% (inactive). Besides, in assay [5], the GLP1 secretion stimulation is -3.7% (inactive). In addition, in assay [6], the inhibition of viability was 16.4% (inactive). Further, the results for the viability decrease (inhibition) in assay [7] and in assay [8] were 7% (inactive) and 5.8% (inactive), respectively.

Regarding `Cc1cn([C@H]2C[C@H](F)[C@@H](CO)O2)c(=O)[nH]c1=O`, the nuclear beta-catenin stimulation in assay [1] (at 10 µM) was 9.9% (inactive); in assay [1] (stimulation, at 2 µM) it was 3.4%. Moreover, the insulin secretion stimulation in assay [2] is 0.2% (inactive). Also, in assay [3], the viability decrease is -4.5% (inactive). In assay [4], the tube area decrease is 20.7% (inactive). The GLP1 secretion stimulation in assay [5] was -4.5% (inactive). The inhibition of viability in assay [6] is 1.4% (inactive). The viability decrease (inhibition) was -3.5% (inactive) in assay [7] and -8.7% (inactive) in assay [8].

Take `CC(C)(C)c1cc(C=O)cc(C(C)(C)C)c1O`: the nuclear beta-catenin stimulation in assay [1] (at 10 µM) is 2% (inactive); in assay [1] (stimulation, at 2 µM), 4.1%. The insulin secretion stimulation in assay [2] was 1.1% (inactive). Further, the viability decrease in assay [3] is 19.1% (inactive). In addition, the tube area decrease in assay [4] is 10.5% (inactive). Besides, the GLP1 secretion stimulation in assay [5] was 0.6% (inactive). The inhibition of viability in assay [6] was 4.5% (inactive). The viability decrease (inhibition) in assay [7] was -22.1% (inactive); in assay [8], -10% (inactive).

As to `CCc1cccc2c(CCO)c[nH]c12`, the nuclear beta-catenin stimulation was 1.1% (inactive) in assay [1] (at 10 µM) and 0.4% in assay [1] (stimulation, at 2 µM). In addition, the insulin secretion stimulation in assay [2] is 0.7% (inactive). Further, the viability decrease in assay [3] was 12.2% (inactive). Moreover, the tube area decrease in assay [4] is -19.3% (inactive). For the same compound, the GLP1 secretion stimulation in assay [5] is 0.1% (inactive). In assay [6], the inhibition of viability was -1.1% (inactive). The viability decrease (inhibition) in assay [7] was -18% (inactive); in assay [8], -6.5% (inactive).

`CC(=O)Oc1ccc(C2(c3ccc(OC(C)=O)cc3)Oc3ccccc3NC2=O)cc1`: the nuclear beta-catenin stimulation in assay [1] (at 10 µM) was 54.6% (active); in assay [1] (stimulation, at 2 µM), 9.3%. For the same compound, the insulin secretion stimulation in assay [2] was 19.9% (inactive). Also, the viability decrease in assay [3] is 91.8% (active). In addition, the tube area decrease in assay [4] is 106% (active). The GLP1 secretion stimulation in assay [5] was 1.6% (inactive). Also, in assay [6], the inhibition of viability is 83.3% (active). Besides, the viability decrease (inhibition) is 60.2% (active) in assay [7] and 52.2% (active) in assay [8].

Turning to `CCCCC(CC)CNC(=O)CC(C)OC(=O)CCC(=O)O` (centres undefined), the nuclear beta-catenin stimulation in assay [1] (at 10 µM) was -1.8% (inactive); in assay [1] (stimulation, at 2 µM), -0.8%. In addition, in assay [2], the insulin secretion stimulation was 4% (inactive). Besides, in assay [3], the viability decrease is -11.7% (inactive). The tube area decrease in assay [4] is 0.6% (inactive). Besides, the GLP1 secretion stimulation in assay [5] is -1% (inactive). In addition, the inhibition of viability in assay [6] was 4.5% (inactive). For the same compound, the viability decrease (inhibition) in assay [7] is 4.5% (inactive); in assay [8] it was -7.8% (inactive).

Take `O=C(/C=C/c1ccc(O)c(O)c1)O[C@@H]1C[C@@](OC(=O)/C=C/c2ccc(O)c(O)c2)(C(=O)O)C[C@@H](O)[C@@H]1O`: the nuclear beta-catenin stimulation is 0.7% (inactive) in assay [1] (at 10 µM) and 0.9% in assay [1] (stimulation, at 2 µM). The insulin secretion stimulation in assay [2] is -0.6% (inactive). For the same compound, the viability decrease in assay [3] was -72.8% (inactive). Further, the tube area decrease in assay [4] was 8.1% (inactive). Besides, the GLP1 secretion stimulation in assay [5] was 3.7% (inactive). Moreover, the inhibition of viability in assay [6] was 6.6% (inactive). The viability decrease (inhibition) in assay [7] was 6.5% (inactive); in assay [8], -13.6% (inactive).

Consider `COc1cc(/C=C/C(=O)O[C@H]2CC[C@]34C[C@]35CC[C@]3(C)[C@@H]([C@H](C)CCC=C(C)C)CC[C@@]3(C)[C@@H]5CC[C@H]4C2(C)C)ccc1O`, for which the nuclear beta-catenin stimulation in assay [1] (at 10 µM) was -1.5% (inactive); in assay [1] (stimulation, at 2 µM) it was -1.7%. Also, the insulin secretion stimulation in assay [2] was 7.6% (inactive). Further, the viability decrease in assay [3] was 2.6% (inactive). In addition, in assay [4], the tube area decrease is -12.4% (inactive). The GLP1 secretion stimulation in assay [5] is 0.5% (inactive). Further, the inhibition of viability in assay [6] was 10% (inactive). Besides, the viability decrease (inhibition) in assay [7] was -10.1% (inactive); in assay [8], -6.9% (inactive).

`Nc1ccc([N+](=O)[O-])c(C(F)(F)F)c1`: the nuclear beta-catenin stimulation in assay [1] (at 10 µM) was 0.5% (inactive); in assay [1] (stimulation, at 2 µM), -1%. Further, the insulin secretion stimulation in assay [2] is 0.2% (inactive). In assay [3], the viability decrease was 13.2% (inactive). In addition, the tube area decrease in assay [4] is 1.1% (inactive). Further, the GLP1 secretion stimulation in assay [5] is -0.8% (inactive). In addition, the inhibition of viability in assay [6] is 26.5% (inactive). For the same compound, the viability decrease (inhibition) is -16.7% (inactive) in assay [7] and 18.5% (inactive) in assay [8].

Consider `CC(C)(C)c1ccc2c(S(=O)(=O)O)c(C(C)(C)C)ccc2c1`, for which the nuclear beta-catenin stimulation in assay [1] (at 10 µM) was -2.9% (inactive); in assay [1] (stimulation, at 2 µM), -1.4%. In addition, in assay [2], the insulin secretion stimulation is 0.3% (inactive). For the same compound, in assay [3], the viability decrease was -22% (inactive). In addition, in assay [4], the tube area decrease was -2.7% (inactive). In assay [5], the GLP1 secretion stimulation was 1% (inactive). Moreover, the inhibition of viability in assay [6] is -18.9% (inactive). For the same compound, the viability decrease (inhibition) was 9% (inactive) in assay [7] and -14.4% (inactive) in assay [8].

Regarding `C[C@@]12CCC[C@H]1[C@@H]1CC[C@H]3C[C@@H](O)CC[C@]3(C)[C@H]1CC2`, the nuclear beta-catenin stimulation in assay [1] (at 10 µM) was 3% (inactive); in assay [1] (stimulation, at 2 µM), -0.1%. The insulin secretion stimulation in assay [2] was -1% (inactive). Moreover, the viability decrease in assay [3] was 65.4% (active). For the same compound, in assay [4], the tube area decrease is -28.4% (inactive). The GLP1 secretion stimulation in assay [5] is 4% (inactive). The inhibition of viability in assay [6] is -11.6% (inactive). Further, the viability decrease (inhibition) is 121% (active) in assay [7] and 103% (active) in assay [8].

With `Cc1cc(N)c2cc(NC(=O)Nc3ccc4nc(C)cc(N)c4c3)ccc2n1`, the nuclear beta-catenin stimulation was 2.4% (inactive) in assay [1] (at 10 µM) and -2.2% in assay [1] (stimulation, at 2 µM). In addition, in assay [2], the insulin secretion stimulation is 8.1% (inactive). The viability decrease in assay [3] was 54.4% (active). The tube area decrease in assay [4] was -0.3% (inactive). Moreover, the GLP1 secretion stimulation in assay [5] was 32.3% (active). In addition, the inhibition of viability in assay [6] was 64% (active). Also, the viability decrease (inhibition) is 144% (active) in assay [7] and 94.2% (active) in assay [8].

Consider `CC(CC(C#N)(c1ccccc1)C(C)C)N(C)C` (centres undefined), for which the nuclear beta-catenin stimulation in assay [1] (at 10 µM) is 2.7% (inactive); in assay [1] (stimulation, at 2 µM), 0.9%. Besides, the insulin secretion stimulation in assay [2] is 3.4% (inactive). Besides, in assay [3], the viability decrease was -53.4% (inactive). Also, the tube area decrease in assay [4] was 1.3% (inactive). Further, in assay [5], the GLP1 secretion stimulation is 0.5% (inactive). For the same compound, the inhibition of viability in assay [6] was -4.77% (inactive). The viability decrease (inhibition) in assay [7] was 14.5% (inactive); in assay [8], -20% (inactive).

For `C[C@H](CCC(=O)O)[C@H]1CC[C@H]2[C@@H]3CC[C@@H]4C[C@H](O)CC[C@]4(C)[C@@H]3C[C@H](O)[C@]12C`, the nuclear beta-catenin stimulation is -0.7% (inactive) in assay [1] (at 10 µM) and -1.1% in assay [1] (stimulation, at 2 µM). The insulin secretion stimulation in assay [2] is 1% (inactive). The viability decrease in assay [3] was 37.6% (inactive). For the same compound, the tube area decrease in assay [4] was 0% (inactive). In addition, the GLP1 secretion stimulation in assay [5] is -5% (inactive). For the same compound, in assay [6], the inhibition of viability is 57% (active). Besides, the viability decrease (inhibition) was 35.7% (inactive) in assay [7] and 9.8% (active) in assay [8].

As for `NC[C@@H]1O[C@H](O[C@H]2[C@H](O)[C@H](O[C@H]3[C@@H](O)[C@H](N)C[C@H](N)[C@H]3O[C@H]3O[C@H](CN)[C@H](O)[C@H](O)[C@H]3N)O[C@@H]2CO)[C@@H](N)[C@@H](O)[C@@H]1O`, the nuclear beta-catenin stimulation in assay [1] (at 10 µM) is -0.3% (inactive); in assay [1] (stimulation, at 2 µM) it was 0.4%. For the same compound, in assay [2], the insulin secretion stimulation was 3.2% (inactive). Moreover, in assay [3], the viability decrease was -8.9% (inactive). Besides, the tube area decrease in assay [4] was -22.4% (inactive). The GLP1 secretion stimulation in assay [5] is 63.5% (active). Besides, in assay [6], the inhibition of viability is 9% (inactive). Besides, the viability decrease (inhibition) is 31.1% (inactive) in assay [7] and 5% (active) in assay [8].

With `CC(C)(C)c1ccc(C(=O)CCCCl)cc1`, the nuclear beta-catenin stimulation in assay [1] (at 10 µM) was -0.1% (inactive); in assay [1] (stimulation, at 2 µM), 0.6%. Further, in assay [2], the insulin secretion stimulation was 3.7% (inactive). Besides, the viability decrease in assay [3] was -2.4% (inactive). Also, in assay [4], the tube area decrease is 20.9% (inactive). In addition, the GLP1 secretion stimulation in assay [5] was -3.6% (inactive). For the same compound, the inhibition of viability in assay [6] is 10.3% (inactive). The viability decrease (inhibition) in assay [7] is -21.3% (inactive); in assay [8] it was 0.9% (inactive).
